# Measured values as given in ChEMBL document CHEMBL1201862, “PubChem BioAssay data set” (2004).
# Only a part of the results of these assays is listed, not drawn at random. Calls of active or inactive are those of the source. No cut-off for these calls is given here.
# Biological target: Luciferin 4-monooxygenase (Photinus pyralis) (UniProt P08659)
# Sequence (P08659 whole entry): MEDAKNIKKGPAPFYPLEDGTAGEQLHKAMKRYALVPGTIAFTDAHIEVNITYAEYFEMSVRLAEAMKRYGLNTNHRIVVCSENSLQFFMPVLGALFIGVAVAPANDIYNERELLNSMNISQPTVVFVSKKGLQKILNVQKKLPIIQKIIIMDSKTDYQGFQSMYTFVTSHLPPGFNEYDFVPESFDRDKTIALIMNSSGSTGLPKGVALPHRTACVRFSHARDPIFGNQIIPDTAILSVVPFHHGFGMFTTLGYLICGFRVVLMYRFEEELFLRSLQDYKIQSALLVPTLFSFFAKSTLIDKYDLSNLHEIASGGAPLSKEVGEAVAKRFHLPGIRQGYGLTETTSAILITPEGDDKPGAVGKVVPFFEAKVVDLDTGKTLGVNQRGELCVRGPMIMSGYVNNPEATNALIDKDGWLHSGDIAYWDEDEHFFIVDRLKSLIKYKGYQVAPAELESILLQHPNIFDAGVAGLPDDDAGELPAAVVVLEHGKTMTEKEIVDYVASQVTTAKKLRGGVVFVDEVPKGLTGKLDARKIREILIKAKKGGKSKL
smiles,measurement,value
CC(O)[C@@H]1NC(=O)[C@H](CCCCN)NC(=O)[C@@H](Cc2c[nH]c3ccccc23)NC(=O)[C@H](Cc2ccccc2)NC(=O)[C@@H](NC(=O)[C@H](N)Cc2ccccc2)CSSC[C@@H](C(=O)N[C@H](CO)[C@@H](C)O)NC1=O (stereo partly specified),Potency,inactive
